Source: PubChem BioAssay (NCATS)
Values joined by “and” are separate entries in the source; they are usually repeats but may differ in a detail not shown here. Identical values can stand only once. Records with an inconclusive call do not appear. Active and inactive are the calls of the source. Unless noted, calls follow the shape of the dose curve; as a rule, active = well fitted curve in either direction with a large enough effect (not every such curve was filed as active); inconclusive = small, poorly fitted or top-dose-only effect, or another doubt; inactive = flat fitted curve, though single readings scatter.

Legend:
[1] = AP1 Signaling Pathway (AID 357);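 also: ME-180 reporter cells stimulated with EGF at its EC50 level; % is scaled to controls: 0 for no effect and ±100 for the full control effect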
Outline: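 First, ME-180 AP-1-bla cells were cultured overnight at 37 °C in low-serum Opti-MEM. Next, titrated compounds with EC50 EGF were incubated 5 hours. Finally, CCF4 was added for 2.5 hours and the 460/530 nm ratio recorded.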

[2] = biological target: Cytochrome P450 1A2 (Homo sapiens) (UniProt P05177); assay: p450-cyp1a2 (AID 410; calls by dose curve;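 also: -100% = full effect of reference inhibitor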)
Outline: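 Luminescent demethylation readout: Luciferin-ME (100uM, equal to Km) turned over by 20nM CYP1A2 for 60 min at room temperature after NADPH regeneration addition, following 10 min compound preincubation. Normalization used 57 uM furafylline as full inhibition.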

[3] = Cell Viability - BJ (AID 421; calls by dose curve;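 also: potency is read from the fitted curve at half-maximal effect; cells exposed to compound for 40 hours at 37 °C before readout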); details: BJ fibroblast viability, qHTS
Outline: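 Cytotoxicity as drop in intracellular ATP (CellTiter-Glo, 20 min RT) after 40 hr compound exposure of BJ fibroblasts at 37 °C. Titrations scaled between DMSO and 100 uM tamoxifen, Hill-fitted for AC50.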

[4] = Cell Viability - Jurkat (AID 426;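 active = dose-dependent loss of cell ATP signal giving a full or clear fitted curve, ranked by lower potency value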; also: potency is read from the fitted curve at half-maximal effect); details: qHTS
Outline: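 Cytotoxicity taken as drop in cellular ATP (CellTiter-Glo luminescence, 20 min room temperature) after 40 hr, 37C treatment of 5000 Jurkat Clone E6-1 cells per well; concentration-response fitted with Hill equation for AC50.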

[5] = Cell Viability - Hek293 (AID 427;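 active = compounds whose dose-response curve shows a full or clear partial loss of cell viability, called from curve shape rather than a numeric limit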;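 also: potency is read from the fitted curve at half-maximal effect; cells exposed to compound for 40 hours at 37 °C before reading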); details: qHTS
Outline: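 Luminescent ATP content (CellTiter-Glo, 20 min at room temperature) was measured after a 40 hr, 37 °C compound exposure of HEK293 cells. AC50 values came from Hill-equation fits of qHTS concentration-response data normalized to DMSO and 100 uM tamoxifen.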

[6] = Cell Viability - HepG2 (AID 433; calls by dose curve;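 also: potency is read from the fitted curve at half-maximal effect; potency for ATP loss meaning cytotoxicity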); details: qHTS
Outline: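 In this qHTS format, a 40 h, 37 °C compound incubation of HepG2 cells in complete medium precedes a 20 min CellTiter-Glo step at room temperature. Tamoxifen and doxorubicin serve as positive controls; Hill-equation fits yield AC50.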

[7] = Cell Viability - MRC5 (AID 434; calls by dose curve;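 also: potency is read from the fitted curve at half-maximal effect; potency reflects cytotoxicity seen as loss of intracellular ATP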); details: MRC5 lung fibroblast viability, qHTS
Outline: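 ATP luminescence read-out (CellTiter-Glo, 20 min RT) after 40 hr, 37 °C compound exposure of 1500 MRC5 cells/well. Data normalized to DMSO (basal) and 100 uM tamoxifen (100% inhibition); AC50 from standard Hill equation.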

[8] = Cell Viability - SK-N-SH (AID 435; calls by dose curve; also: potency is read from the fitted curve at half-maximal effect); details: SK-N-SH neuroblastoma cell viability qHTS
Outline: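 Human neuroblastoma line, 40 h exposure at 37 °C, ATP quantified via luciferase luminescence; DMSO and 100 uM tamoxifen define 0 and 100% inhibition for AC50 fitting.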

[9] = NFAT Signaling Pathway (AID 444); details: Jurkat NFAT-bla M1, carbachol, beta-lactamase ratio, 5 h;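 also: carbachol stimulus at about its EC50 of 1 µM final; % is scaled to controls: 0 for no effect and ±100 for the full control effect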
Outline: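 Jurkat cells with NFAT-driven β-lactamase reporter and co-expressed M1 receptor, stimulated with carbachol (final 1 uM, ~EC50), compound titration, 5 h at 37 °C. CCF4 loaded 1 h at RT; 460/530 nm ratio gave %activity and AC50.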

[10] = Stat Signaling Pathway (AID 446);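 also: ME-180 cervical cancer cells given 40 pM IL-6 alongside compound; SIE-controlled beta-lactamase reporter measured as 460/530 nm FRET emission ratio; % is scaled to controls: 0 for no effect and ±100 for the full control effect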
Outline: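 FRET read-out (405 nm excitation, 460/530 nm emission) of a beta-lactamase reporter under a STAT-inducible element in ME-180 cervical carcinoma cells. Cells with compound receive 40 pM IL-6 for 5 h. Values are normalised to AC90 stimulation and AC90 JAK-inhibitor controls.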

[11] = biological target: Glucocorticoid receptor (Homo sapiens) (UniProt P04150); assay: GR-GFP Redistribution (AID 450;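 active = compounds whose dose series gives a full or clear partial fitted curve of increased nuclear translocation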; also: potency is read from the fitted curve at half-maximal effect); details: U2OS GR-GFP nuclear translocation, laser cytometry, 2 h
[12] = biological target: Glucocorticoid receptor (Homo sapiens) (UniProt P04150); assay: GR-EFC Redistribution (AID 451; calls by dose curve; also: potency is read from the fitted curve at half-maximal effect); details: CHO-K1 GR-EFC translocation, beta-gal luminescence, 2 h
Outline: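 CHO-K1 cells expressing nuclear EA and GR-ED fragments of b-gal; compounds titrated up to 46 uM final, 2 h at 37 C. GR nuclear translocation read as complemented b-gal luminescence after 1 h RT detection.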

[13] = biological target: Mitogen-activated protein kinase 10 (Mus musculus) (UniProt Q61831); assay: JNK3 AlphaScreen Assay (AID 530);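 also: kinase came from lysate of stimulated human HepG2 cells; signal reports phosphorylation of biotinylated GST-cJun 1-79 at Ser73 with 10 µM ATP; % is scaled to controls: 0 for no effect and ±100 for the full control effect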
Outline: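 Activity was read by AlphaScreen after JNK3-containing HepG2 lysate (cytokine pre-activated) phosphorylated biotinylated GST-cJun with 10 uM ATP at room temperature. Phospho-Ser73 cJun antibody with Protein-A acceptor beads provided detection.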

[14] = Cell Viability - N2a (AID 540; active = well fitted curve in the direction sought with a large enough effect; an effect the other way counts as inactive or inconclusive; also: nearly all actives have a fitted effect of over 45% in size; also: potency is read from the fitted curve at half-maximal effect;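 as to activity change, negative = cytotoxicity: plate controls were DMSO alone for no effect and tamoxifen control for full effect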); details: N2a mouse neuroblastoma cell viability; activity change, negative = cytotoxicity: at 92.2 µM (top of the series)
Outline: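 CellTiter-Glo ATP luminescence, read 20 min after reagent at room temperature, reported viability following 40 h compound treatment at 37 °C. N2a mouse neuroblastoma cells seeded 1500/well; Hill equation gave AC50.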

[15] = Cell Viability - NIH 3T3 (AID 541; active = well fitted curve in the direction sought with a large enough effect; an effect the other way counts as inactive or inconclusive; also: nearly all actives have a fitted effect of over 25% in size; also: potency is read from the fitted curve at half-maximal effect;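 as to activity change, negative = cytotoxicity: plate controls were DMSO alone for no effect and tamoxifen positive control for full effect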); details: NIH 3T3 cell viability, qHTS; activity change, negative = cytotoxicity: at 92.2 µM (top of the series)
Outline: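 Intracellular ATP (CellTiter-Glo luminescence, 20 min at room temperature) measured after 40 hr compound exposure at 37 °C of 1000 NIH 3T3 mouse fibroblasts/well in complete medium; AC50 derived by Hill-equation modelling of qHTS concentration-response curves.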

[16] = Cell Viability - HUV-EC-C (AID 542; active = well fitted curve in the direction sought with a large enough effect; an effect the other way counts as inactive or inconclusive; also: % is scaled to controls: 0 for no effect and ±100 for the full control effect; nearly all actives have a fitted effect of over 35% in size)
Outline: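 CellTiter-Glo luminescence measured ATP loss in HUV-EC-C cells (1000/well) after 40 hr compound exposure at 37 °C, in complete culture medium. Concentration-response data were Hill-fitted to give AC50.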

[17] = Cell Viability - H-4-II-E (AID 543; active = well fitted curve in the direction sought with a large enough effect; an effect the other way counts as inactive or inconclusive; also: nearly all actives have a fitted effect of over 35% in size; also: potency is read from the fitted curve at half-maximal effect)
Outline: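 CellTiter-Glo luminescence (intracellular ATP) measured after 40 h compound exposure at 37 °C in H-4-II-E rat hepatoma cells seeded at 1500/well. Values are AC50s fitted with the standard Hill equation.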

[18] = Cell Viability - SH-SY5Y (AID 544; active = well fitted curve in the direction sought with a large enough effect; an effect the other way counts as inactive or inconclusive; also: nearly all actives have a fitted effect of over 55% in size; also: potency is read from the fitted curve at half-maximal effect;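 as to viability change, negative = cytotoxic: 0% = DMSO alone and -100% = 100 µM tamoxifen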); details: SH-SY5Y neuroblastoma cell viability; viability change, negative = cytotoxic: at 92.2 µM (top of the series)
Outline: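 Cytotoxicity measured via ATP-dependent luciferase luminescence (CellTiter-Glo) following 40 h, 37 °C exposure of 1500 SH-SY5Y cells per well. Concentration-response data were fitted with the standard Hill equation to give AC50.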

[19] = Cell Viability - Renal Proximal Tubule (AID 545; active = well fitted curve in the direction sought with a large enough effect; an effect the other way counts as inactive or inconclusive; also: nearly all actives have a fitted effect of over 40% in size; also: potency is read from the fitted curve at half-maximal effect;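 as to activity change, negative = cytotoxicity: 0% = DMSO only and -100% = 100 µM tamoxifen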)
Outline: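 In this qHTS format, normal rat kidney-derived proximal tubule cells in complete culture medium receive compound titrations, then sit 40 hours at 37 °C before luciferase-based ATP quantitation; potency is reported as AC50 from concentration-response curves.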

Sequence of Glucocorticoid receptor (Homo sapiens) (P04150 whole entry, looked up, the tested form may be a part): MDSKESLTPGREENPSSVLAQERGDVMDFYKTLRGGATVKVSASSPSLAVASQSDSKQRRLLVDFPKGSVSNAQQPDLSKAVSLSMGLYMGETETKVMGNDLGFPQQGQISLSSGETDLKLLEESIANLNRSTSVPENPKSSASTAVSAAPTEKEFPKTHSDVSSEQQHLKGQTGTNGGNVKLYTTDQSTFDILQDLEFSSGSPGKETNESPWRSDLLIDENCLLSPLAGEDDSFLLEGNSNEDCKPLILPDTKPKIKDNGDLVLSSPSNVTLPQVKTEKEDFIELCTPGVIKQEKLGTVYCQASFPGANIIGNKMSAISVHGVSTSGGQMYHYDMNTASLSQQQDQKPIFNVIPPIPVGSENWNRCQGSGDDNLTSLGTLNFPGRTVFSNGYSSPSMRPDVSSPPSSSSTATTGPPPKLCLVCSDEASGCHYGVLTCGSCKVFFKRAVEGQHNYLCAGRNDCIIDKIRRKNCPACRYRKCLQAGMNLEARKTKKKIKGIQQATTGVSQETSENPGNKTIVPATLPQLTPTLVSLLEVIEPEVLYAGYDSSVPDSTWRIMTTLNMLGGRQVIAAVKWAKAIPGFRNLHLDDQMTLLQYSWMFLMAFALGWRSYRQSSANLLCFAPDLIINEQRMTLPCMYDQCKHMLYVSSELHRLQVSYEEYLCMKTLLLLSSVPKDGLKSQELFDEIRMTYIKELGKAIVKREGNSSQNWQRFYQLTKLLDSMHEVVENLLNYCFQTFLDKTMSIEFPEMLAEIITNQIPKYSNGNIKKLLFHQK
Sequence of Cytochrome P450 1A2 (Homo sapiens) (P05177 whole entry, looked up): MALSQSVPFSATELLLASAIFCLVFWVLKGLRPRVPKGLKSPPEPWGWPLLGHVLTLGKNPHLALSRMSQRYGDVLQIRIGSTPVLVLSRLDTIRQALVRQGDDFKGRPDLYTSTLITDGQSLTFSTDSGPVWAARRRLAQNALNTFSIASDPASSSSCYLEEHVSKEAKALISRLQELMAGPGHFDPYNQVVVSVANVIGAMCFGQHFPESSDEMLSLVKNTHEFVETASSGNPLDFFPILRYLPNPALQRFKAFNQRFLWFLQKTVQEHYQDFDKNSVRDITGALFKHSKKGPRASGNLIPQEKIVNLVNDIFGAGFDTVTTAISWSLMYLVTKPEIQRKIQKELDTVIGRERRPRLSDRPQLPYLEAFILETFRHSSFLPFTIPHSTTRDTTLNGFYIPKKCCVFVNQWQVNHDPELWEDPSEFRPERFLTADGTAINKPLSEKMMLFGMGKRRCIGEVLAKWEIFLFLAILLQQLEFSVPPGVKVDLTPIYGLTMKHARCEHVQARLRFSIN

O=c1[nH]cc(F)c(=O)[nH]1
active: Potency [15] 0.316 µM | Potency [17] 0.631 µM | Potency [18] 15.8 µM
inactive: outcome [1] | Potency [2] | Potency [3] > 92 µM | Potency [4] > 92 µM | Potency [5] > 92 µM | Potency [6] > 92 µM | Potency [7] > 92 µM | Potency [8] 9.55 µM | activity change, negative = inhibition ([9]; at 38 µM (top of the series)) 18.8% | outcome [10] | Potency [11] > 46 µM | Potency [12] > 46 µM | outcome [13] | activity change, negative = cytotoxicity [14] -18.1% | outcome [16]

CN(Cc1cnc2nc(N)nc(N)c2n1)c1ccc(C(=O)N[C@@H](CCC(=O)O)C(=O)O)cc1
inactive: Potency [2] | outcome [13]

Clc1ccccc1C(c1ccccc1)(c1ccccc1)n1ccnc1
inactive: outcome [10] | Potency [11] > 46 µM and > 20.6 µM | Potency [12] > 46 µM and > 20.6 µM | outcome [13]

CCCCc1oc2ccccc2c1C(=O)c1cc(I)c(OCCN(CC)CC)c(I)c1
inactive: outcome [1] | activity change, negative = inhibition ([9]; at 17.2 µM (top of the series)) 4.27% | outcome [10] | outcome [13]

CC(C)NCC(O)c1ccc(O)c(O)c1 (configuration not stated)
inactive: Potency [3] > 92 µM | Potency [5] > 92 µM | Potency [6] > 92 µM | Potency [7] > 92 µM | Potency [8] > 92 µM | outcome [13] | activity change, negative = cytotoxicity [14] 0.719% | Potency [15] | outcome [16] | Potency [17] | Potency [18] | Potency [19]

NC(=O)NO
inactive: outcome [1] | activity change, negative = inhibition ([9]; at 38 µM (top of the series)) 9.2% | outcome [10] | Potency [11] > 46 µM | Potency [12] > 46 µM | outcome [13]

CC(C)Cc1ccc(C(C)C(=O)O)cc1 (configuration not stated)
inactive: outcome [1] | activity change, negative = inhibition ([9]; at 17.2 µM (top of the series)) -15% | outcome [10] | Potency [11] > 20.6 µM

COc1ccccc1N1CCN(CC(O)COc2cccc3ccccc23)CC1 (configuration not stated)
inactive: outcome [1] | activity change, negative = inhibition ([9]; at 17.2 µM (top of the series)) 9.92% | outcome [10] | Potency [11] > 20.6 µM

COc1cc2c(c(OC)c1OC)-c1ccc(OC)c(=O)cc1[C@@H](NC(C)=O)CC2
active: Potency [4] 2.81 nM and 1.63 nM | Potency [8] 9.09 nM and 5.26 nM | Potency [14] 0.01 µM | Potency [17] 0.126 µM | Potency [18] 5.01 nM and 3.98 nM | Potency [19] 25.1 nM and 20 nM
inactive: Potency [3] > 92 µM | Potency [5] > 92 µM | Potency [6] > 92 µM | Potency [7] > 92 µM | outcome [13] | Potency [15] | outcome [16]
